Bioassay records as filed in PubChem.
CYP2C19 act – activators of human cytochrome P450 2C19 | 96,000 tested, under 10 active | AID 1025 | P33261 | recombinant CYP2C19, luciferin-H EGE luminescence; stronger effect = higher value; 0 = fully inhibited enzyme, 1 = untreated enzyme | activation factor at 5 µM;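 active = activation factor of at least 2 at 5 µM in the primary screen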
Target sequence (P33261 whole entry, looked up): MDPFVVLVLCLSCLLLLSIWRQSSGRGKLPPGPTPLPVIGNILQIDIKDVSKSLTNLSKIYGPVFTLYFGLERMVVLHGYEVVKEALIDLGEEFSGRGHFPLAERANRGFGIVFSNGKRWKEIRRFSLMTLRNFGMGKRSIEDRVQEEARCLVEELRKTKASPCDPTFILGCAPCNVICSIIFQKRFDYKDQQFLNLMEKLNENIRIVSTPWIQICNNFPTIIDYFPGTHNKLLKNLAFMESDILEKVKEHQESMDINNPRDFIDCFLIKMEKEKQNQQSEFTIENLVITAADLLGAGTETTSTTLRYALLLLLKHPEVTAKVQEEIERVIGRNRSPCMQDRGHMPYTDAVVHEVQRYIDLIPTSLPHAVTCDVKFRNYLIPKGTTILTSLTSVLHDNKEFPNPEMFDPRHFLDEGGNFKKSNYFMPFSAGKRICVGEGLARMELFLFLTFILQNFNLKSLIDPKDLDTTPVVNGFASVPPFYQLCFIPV
CYP2C9 inh – blocks human cytochrome P450 2C9. 96,000 tested, 20% active. inhibition, % at 5 µM. P11712. CYP2C9 Supersomes, luciferin-H conversion, luminescence;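 active = blocking of liver enzyme CYP2C9 beyond about 50% at 5 µM, limit read from the data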
cytoskel mod – alters cytoskeleton assembly in HUVEC cells. HUVEC TNFa F-actin phalloidin imaging, high content. 91,000 tested, 0.18% active. inhibition, % at 2 µM. AID 836;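 active = inhibition above the batch mean plus 3 SD and confirmed as a hit by visual image inspection, cut at about 30% in these data, passing the limit was not always enough; inconclusive = above the inhibition threshold but rejected on visual inspection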
E-sel TNF inh – blocks E-selectin expression induced by TNF alpha. HUVEC TNFa-induced E-selectin immunofluorescence, high content. 120,000 tested, 0.71% active. inhibition, % at 2 µM;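 active = inhibition above the batch mean plus 3 SD, and confirmed as a hit on visual image review, cut at about 43% in these data; inconclusive = passes the inhibition cutoff but fails visual image review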
CYP2C9 act – CYP2C9 (human) activation; activation factor at 5 µM; P11712; 96,000 tested, 1.4% active; recombinant CYP2C9, luciferin-H conversion, luminescence; stronger effect = higher value; factor 1 = untreated enzyme, 0 = blocked;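 active = activation factor of 2 or more for CYP2C9 at a 5 µM dose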
CYP2C19 inhib – human CYP2C19 inhibition. inhibition, % at 5 µM. CYP2C19 Supersomes, luciferin-H EGE luminescence, 30 min. P33261. 96,000 tested, 21% active;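 active = CYP2C19 inhibition above a set limit at 5 µM in the primary screen, cut at about 50% in these data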
Large screens that a line does not name were inactive. A selection: hits, their analogues and other compounds. The true share with any hit is near 22%.

CN(C)CCNC(=O)c1cc2sc3ccccc3c2s1	none (no result: CYP2C19 act, CYP2C9 inh, cytoskel mod, CYP2C9 act, CYP2C19 inhib)
O=C(COc1ccc(Br)cc1CO)Nc1ccc(F)cc1	CYP2C9 inh 87.8, CYP2C19 inhib 98.8
N#CCCN1CCN(S(=O)(=O)c2ccc3c(c2)OCCCO3)CC1	CYP2C19 inhib 81.7
O=C(CN1C(=O)c2ccccc2S1(=O)=O)NCc1ccccc1Cl	CYP2C19 inhib 59 (no result: E-sel TNF inh)
O=C(CCCOc1ccccc1)Nc1ccc(S(=O)(=O)Nc2ccccn2)cc1	none (no result: CYP2C19 act, CYP2C9 inh, cytoskel mod, CYP2C9 act, CYP2C19 inhib)
O=C(Cc1cccs1)NCc1ccncc1	E-sel TNF inh 63.9
CCn1c(SCC(=O)N/N=C/C(C)=C/c2ccco2)nnc1-c1ccccc1	CYP2C19 inhib 84.8
O=C(CC1Oc2ccccc2NC1=O)NC1CCCC1 (stereo not drawn)	CYP2C9 act 2.4 (no result: cytoskel mod, E-sel TNF inh)
COc1ccc(-c2noc(CSc3nc4sc(C)c(C)c4c(=O)n3-c3ccccc3)n2)cc1OC	none
CCc1ccc(N2CSC3=C(C#N)C(c4cccs4)CC(=O)N3C2)cc1 (stereo not drawn)	none (no result: cytoskel mod)
O=C(C/C=N/OCc1c(Cl)cccc1Cl)c1ccc(Cl)cc1	none
CN(CC(=O)N1CCN(c2ccccn2)CC1)S(=O)(=O)c1ccc(Br)cc1	CYP2C19 inhib 63
O=C1c2ccccc2S(=O)(=O)N1CC1CC(c2ccccc2)=NO1 (stereo not drawn)	CYP2C9 inh 81, CYP2C19 inhib 82
COCCNC(=O)Cn1c(=O)n(CCCCCC(=O)NCc2ccc3c(c2)OCO3)c(=O)c2sccc21	none (no result: CYP2C19 act, CYP2C9 inh, cytoskel mod, CYP2C9 act, CYP2C19 inhib)
Cc1ccc(NC(=O)c2ccc(S(=O)(=O)N3CCCC3)cc2)cc1	none (no result: CYP2C19 act, CYP2C9 inh, cytoskel mod, CYP2C9 act, CYP2C19 inhib)
CCN(Cc1ccccc1)C(=O)CC1Oc2ccccc2NC1=O (stereo not drawn)	CYP2C19 inhib 88
COc1ccccc1NC(=O)Cn1c(=O)n2nc(C)nc2c2ccccc21	none
CN(C(=O)C1CCCN(S(=O)(=O)c2cccc([N+](=O)[O-])c2)C1)C1CCS(=O)(=O)C1 (stereo not drawn)	none (no result: CYP2C19 act, CYP2C9 inh, cytoskel mod, CYP2C9 act, CYP2C19 inhib)
O=C(Nc1c(C(=O)NCc2ccco2)cnn1-c1ccccc1)c1cccc(F)c1	CYP2C9 inh 87, CYP2C19 inhib 67 (no result: cytoskel mod)
O=C(CCl)Nc1cccc(-c2cnc3ccccc3n2)c1	CYP2C19 inhib 80 (no result: E-sel TNF inh)
COc1ccc(N(C(=O)C(C)C)S(=O)(=O)c2cccc3cccnc23)cc1	none (no result: CYP2C19 act, CYP2C9 inh, cytoskel mod, CYP2C9 act, CYP2C19 inhib)
Cc1nc2sccc2c(=O)n1-c1cccc(Cl)c1	CYP2C19 inhib 70
CCn1c(SCC(=O)NCCOc2ccccc2)nc2ccccc2c1=O	CYP2C9 inh 56.7, CYP2C19 inhib 68.6
CSC(=NC#N)N1CCN(c2ccc(Cl)cc2)CC1	CYP2C19 inhib 86
O=C(NC1CCCCCCC1)c1ccco1	none
CCOC(=O)N1CC=C2C(C#N)=C(N)C(C#N)(C#N)[C@H](c3cccs3)C2C1 (stereo partly drawn)	none (no result: CYP2C19 act, CYP2C9 inh, CYP2C9 act, CYP2C19 inhib)
CCOc1ccc(N2CC(C(=O)NCCCN3CCOCC3)CC2=O)cc1 (stereo not drawn)	E-sel TNF inh 50
O=c1c2cc3c(cc2[nH]c(=S)n1Cc1ccco1)OCO3	CYP2C19 inhib 78
CN1CCN(C(=O)c2ccc3c(=O)n(Cc4ccco4)c(=S)[nH]c3c2)CC1	none (no result: cytoskel mod)
COc1cccc(-c2nnc(NC(=O)Cc3cccs3)s2)c1	none
CCc1nc(NCCCN2CCOCC2)c2oc3ccccc3c2n1	none
CC(C)c1cc(C(=O)NCc2cccnc2)no1	none (no result: cytoskel mod, E-sel TNF inh)
CC(CCc1ccccc1)NC(=O)c1cncc(Br)c1 (stereo not drawn)	none
CCOc1ccc(C2C(C(=O)O)CCC(=O)N2C2CCCCC2)cc1 (stereo not drawn)	none (no result: CYP2C19 act, CYP2C9 inh, cytoskel mod, CYP2C9 act, CYP2C19 inhib)
CCNC(=O)C(=O)NCCc1ccc(Cl)cc1	CYP2C19 inhib 59
O=C(c1cccnc1)N1CCN(C(=O)c2ccco2)CC1	none (no result: CYP2C19 act, CYP2C9 inh, CYP2C9 act, CYP2C19 inhib)
COc1ccc([N+](=O)[O-])cc1NC(=O)CC1SC(=Nc2cccc(C)c2C)N(/N=C/c2cccc(OC)c2OC)C1=O (stereo not drawn)	none (no result: CYP2C19 act, CYP2C9 inh, cytoskel mod, CYP2C9 act, CYP2C19 inhib)
CCOC(=O)c1ccccc1NC(=O)C1COc2ccccc2O1 (stereo not drawn)	CYP2C19 inhib 87
CCOC(=O)Cc1csc(NC(=O)c2cc(OC)cc(OC)c2)n1	none (no result: CYP2C19 act, CYP2C9 inh, CYP2C9 act, CYP2C19 inhib)
COc1ccc(OCc2nn3c(-c4cccc(OC)c4)nnc3s2)cc1	CYP2C19 inhib 51 (no result: cytoskel mod)
Cc1ccc(-c2csc3nc[nH]c(=S)c23)cc1C	none (no result: CYP2C19 act, CYP2C9 inh, cytoskel mod, CYP2C9 act, CYP2C19 inhib)
Cc1cccc(NCC(O)Cn2cnc3c2c(=O)n(C)c(=O)n3C)c1 (stereo not drawn)	none
CN(C)S(=O)(=O)N1CCN(c2ccccc2)CC1	CYP2C19 inhib 86
CC1CCN(C(=O)CSc2nnc(-c3ccc(S(=O)(=O)N4CCOCC4)cc3)n2C)CC1	none (no result: CYP2C19 act, CYP2C9 inh, CYP2C9 act, CYP2C19 inhib)
O=C(O)c1n[nH]c2c1CCCC2	CYP2C9 act 2.1 (no result: cytoskel mod)
